Inconclusive results are not listed. Activity calls are given as the source filed them. The call rests on the fitted dose curve; in most records, active means well fitted inhibition curve with a large enough effect; inconclusive means small, poorly fitted or top-dose-only effect; inactive means no such curve, though single readings can be large or run the other way.

The test can be described thus: Primary qHTS for inhibitors of La Crosse Virus (LACV) - induced cell death in SH-SY5Y cells (AID 1508616). Further: top concentration of the series differs between compounds. As to conditions: SH-SY5Y LACV cytopathicity rescue, ATP luminescence, 6 d; series mostly up to 4.29 µM. The source says:
Assay Provider: Karin Peterson Ph.D.
National Institute of Allergy and Infection Diseases, National Institute of Health
La Crosse Virus (LACV) is a California serogroup mosquito-borne arbovirus, family Peribunyaviridae, which is an endemic pathogen in North America and can induce a rare, life-threatening neurological disease in children. LACV was first isolated in the early 1960s, from a summer "rural encephalitis" case in La Crosse, Wisconsin, USA. Since then, LACV encephalitis cases have been found in more than twenty states, with most cases in the Mississippi and Ohio River basins. The life cycle of LACV is maintained between the vector, the eastern tree-hole mosquito Aedes triseriatus, and vertebrate hosts including eastern gray squirrels (Sciurus carolinensis) and chipmunks (Tamiasstriatus grinseus). […] Most LACV infections in humans are asymptomatic or induce mild clinical symptoms of fever, headache, lethargy and vomiting. However, in some cases LACV can cause severe neuroinvasive disease, including encephalitis, meningitis, and meningoencephalitis, requiring hospitalization. To date, there is neither a licensed vaccine nor a Food and Drug Administration (FDA) approved antiviral therapy available to prevent or treat LACV encephalitis. The primary treatment for viral encephalitis is palliative care due to the lack of therapeutics. In the current study, we conducted a screen of 4,096 FDA approved and bioactive small molecules against LACV, by screening for rescue of LACV-induced cell death in SH-SY5Y cells.
LACV-induced cytopathicity assay
SEQUENCE No. (1,2, 3, etc.); […] (e.g., Cells, Incubation, Reagent, etc.); VALUE and DESCRIPTION.
1. Reagent; 2 uL; Cell solution.
3. Compounds; 23nL; Compound library
4. Reagent; 12 uL; LACV virus
6. Reagent; 24 uL; ATPLite (PerkinElmer)
7. Time; 5 min; Room temperature
8. Detection; Luminescence; View
NOTES (numbers refer to sequence above)
1. Seed 6000 SH-SY5Y cells (ATCC CRL-2266) in 2 microL/well media (DMEM/F12 10% FBS, 1x L-Glutamine, 1x Pyruvate, 1x NEAA, 1x Pen/Strep) in 384-well assay plates (tissue culture treated, white, solid bottom).
2. Incubate at 37 degrees C with 5% CO2 for 24 hr.
3. Dispense 23 nL/well compounds in DMSO via pin transfer.
4. Dispense 12 microL/well of LACV (LACV/human/1978) in media at 0.01 MOI.
5. Incubate at for 6 days at 37C 5% CO2
6. Dispense 24 microL/well of ATPLite 1step Luminescence assay system (PerkinElmer).
7. Incubate for 5 min at room temperature.
8. Read luminescence signal (Viewlux plate reader, PerkinElmer). Data was normalized with DMSO control wells containing LACV as 0%, and DMSO control wells without virus as 100%.
With `O=C(O)c1ccccc1O`, the outcome was inactive.
The same measure for `CN1[C@@H]2CC(OC(=O)[C@H](CO)c3ccccc3)C[C@H]1[C@@H]1O[C@@H]12` (stereo not given in full): “inactive”; for `COc1ccc2cc1Oc1ccc(cc1)C[C@H]1c3c(cc4c(c3Oc3cc5c(cc3OC)CCN(C)[C@@H]5C2)OCO4)CCN1C`: “inactive”.
On to `O=C1O[C@H]([C@@H](O)CO)C(O)=C1O`, for which the outcome was inactive.
The same measure for `CCCn1cnc2c1c(=O)n(CCCCC(C)=O)c(=O)n2C`: “inactive”.
For `C[C@]12CC[C@@H]3c4ccc(O)cc4CC[C@H]3[C@@H]1CC[C@@H]2OC(=O)CCC1CCCC1`, the compound was called inactive.
Take `C[C@H](N)[C@H](O)c1cccc(O)c1`: the call was inactive.
`CSc1ccc2c(c1)C(N1CCN(C)CC1)Cc1ccccc1S2` (stereo not given): the compound was called inactive.
With `CCCCOc1cc(C(=O)OCCN(CC)CC)ccc1N` the entry was “inactive”; with `C=Cc1c(C)c2cc3[nH]c(cc4nc(cc5nc(cc1[nH]2)C(C)=C5CCC(=O)O)C(CCC(=O)O)=C4C)c(C)c3C=C`, “inactive”.
For `Cc1cccc(Nc2cc(Cl)nc(SCC(=O)O)n2)c1C`, the outcome was inactive.
The same measure for `CC(C)(O)c1ccccc1CC[C@@H](SCC1(CC(=O)O)CC1)c1cccc(/C=C/c2ccc3ccc(Cl)cc3n2)c1`: “inactive”; for `CC1=C(CC(=O)O)c2cc(F)ccc2/C1=C\c1ccc(S(C)=O)cc1` (stereo not given): “inactive”.
In the case of `CSc1ccc2c(c1)N(CCC1CCCCN1C)c1ccccc1S2` (stereo not given), the compound was called inactive.
On to `CN(C)CCN(Cc1ccccc1)c1ccccn1`, for which the outcome was inactive.
With `O=C(O)COc1nn(Cc2ccccc2)c2ccccc12` the entry was “inactive”; with `CN(N=O)C(=O)N[C@@H]1[C@@H](O)[C@H](O)[C@@H](CO)O[C@@H]1O`, “inactive”; with `COc1ccc2cc1Oc1cc3c(cc1OC)CC[N+](C)(C)[C@H]3Cc1ccc(cc1)Oc1c(OC)c(OC)cc3c1[C@@H](C2)[N+](C)(C)CC3`, “inactive”.
With `O=C1c2c(O)cccc2Cc2cccc(O)c21` the entry was “inactive”; with `CCOC(CN1CCN(CC(C)C(=O)c2ccccc2)CC1)c1ccccc1` (stereo not given), “inactive”.
Consider `Cc1ncc(COP(=O)(O)O)c(C=O)c1O`, for which the outcome was inactive.
With `N[C@H]1C(O)O[C@H](CO)[C@@H](O)[C@@H]1O` (stereo not given in full) the entry was “inactive”; with `CC1CC(OC(=O)C(O)c2ccccc2)CC(C)(C)N1C` (stereo not given), “inactive”.
With `CC(C)(C)[C@]1(O)CCN2C[C@H]3c4ccccc4CCc4cccc(c43)[C@@H]2C1` the entry was “inactive”.
The same measure for `NS(=O)(=O)c1cc2c(cc1C(F)(F)F)NC(Cc1ccccc1)NS2(=O)=O` (stereo not given): “inactive”; for `O=S(=O)(O)NC1CCCCC1`: “inactive”.
On to `CCCCc1ncc(/C=C(\Cc2cccs2)C(=O)O)n1Cc1ccc(C(=O)O)cc1`, for which the call was inactive.
For `O=c1[nH]cnc2c1ncn2[C@@H]1O[C@H](CO)[C@@H](O)[C@H]1O`, the result was inactive.
With `O=C(O)[C@@H]1CSCN1` the entry was “inactive”.
With `CC(C)(C)c1onc(OCP(=O)(O)O)c1CC(N)C(=O)O` (stereo not given), the compound was called inactive.
The same measure for `CCn1cc(C(=O)O)c(=O)c2cnc(N3CCNCC3)nc21`: “inactive”; for `O=C1N=C(O)CN1/N=C/c1ccc(-c2ccc([N+](=O)[O-])cc2)o1`: “inactive”; for `CN1CCOC(c2ccccc2)c2ccccc2C1` (stereo not given): “inactive”.
`Nc1cc(=O)[nH]c(N)n1`: the compound was called inactive.
As to `Cc1cc(O)cc2c1O[C@](C)(CCC[C@H](C)CCC[C@H](C)CCCC(C)C)CC2`, the call was inactive.
For the compound `CC[C@@]1(c2ccccc2)NC(=O)N(C)C1=O`, the outcome was inactive.
Take `CC(=O)Oc1ccc(C2(c3ccc(OC(C)=O)cc3)C(=O)Nc3ccccc32)cc1`: the compound was classed as inactive.
`Cc1c(Cl)cccc1Nc1ccccc1C(=O)O`: the compound was classed as inactive.
The same measure for `OC[C@H]1O[C@@H](O[C@@H]2[C@@H](CO)O[C@](O)(CO)[C@H]2O)[C@H](O)[C@@H](O)[C@H]1O`: “inactive”.
`Oc1ccc(C(O)CNCCCCCCNCC(O)c2ccc(O)c(O)c2)cc1O` (stereo not given): the call was inactive.

Source of the values: PubChem BioAssay (NCATS).
